ADAM10 inh = ADAM10 inhibition, QFRET primary screen; AID 720582; hit rate 0.62% among 370,000; inhibition, % at 7 µM; recombinant ADAM10, EDANS/DABCYL FRET peptide cleavage, 3 h;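 active = inhibition above a per-campaign cutoff equal to the mean of compounds falling between control-based bounds plus 3 SD, cut at about 20% in these data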;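 also: 0% = DMSO wells while the 100% control is not disclosed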
HGIII-sPLA2 inh = Inhibits HGIII-sPLA2 liposome hydrolysis, primary screen. Q9NZ20. QFRET BODIPY PC-A2 liposome hydrolysis, fluorescence. inhibition, % at 12.2 µM. hit rate 0.56% among 370,000;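 active = inhibition above mean plus 3 SD of compounds lying within the high and low control bounds, cut at about 19% in these data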;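 also: 0% = median of test compound wells and 100% = no enzyme DMSO wells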
proKLK7 act = activates the human kallikrein-7 zymogen | P49862 | purified proKLK7, EDANS-DABCYL substrate fluorescence; 100% is mature enzyme control, 0% vehicle | activation, % at 7 µM | hit rate 0.9% among 370,000 | AID 652039;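 active = activation above the mean of all tested compounds plus 3 SD, computed per campaign excluding outliers beyond control limits, cut at about 13% in these data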
Target sequence (P49862 whole entry, looked up): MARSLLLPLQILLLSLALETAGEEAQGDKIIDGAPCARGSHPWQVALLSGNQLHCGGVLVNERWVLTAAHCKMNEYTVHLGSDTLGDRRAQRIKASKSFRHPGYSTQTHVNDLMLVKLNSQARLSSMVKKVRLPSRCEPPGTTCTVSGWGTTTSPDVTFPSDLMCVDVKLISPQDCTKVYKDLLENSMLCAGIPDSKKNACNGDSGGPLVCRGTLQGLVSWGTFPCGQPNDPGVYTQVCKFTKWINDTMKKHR
ADAM17 inh = inhibitors of human ADAM17. P78536. recombinant ADAM17, EDANS/DABCYL FRET peptide cleavage. inhibition, % at 6.95 µM. hit rate 0.83% among 370,000;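 active = inhibition above the mean of compounds lying between control limits plus 3 SD, set per campaign, cut at about 8.5% in these data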;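 also: 0% = DMSO-only wells as the low control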
CendR NRP1 mod = alters CendR peptide binding to human NRP-1 | FAM-RPARPAR peptide binding to NRP-1, fluorescence polarization | inhibition, % at 25 µM | hit rate 0.85% among 360,000;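 active = inhibition or corrected inhibition above about 18%, plus a signal ratio from 0.5 to 1.5, limit read from the data, passing the limit was not always enough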
An asterisk follows results filed as active; . = not tested or not shown. Hits are enriched below; roughly 3.4% of the tested compounds scored in any of these assays.

SMILES	ADAM10 inh	HGIII-sPLA2 inh	proKLK7 act	ADAM17 inh	CendR NRP1 mod
COc1ccc(S(=O)(=O)Nc2cccc3c2O[C@H](CN(C)S(=O)(=O)c2cn(C)cn2)[C@@H](C)CN([C@H](C)CO)C3=O)cc1	-5.2	-5.7	0.0	-1.6	26.1*
O=C(CN1C2=NCCN2c2ccccc21)N1CCOCC1	-3.3	8.4	0.4	-4.1	.
O=C(O)C1OC1(c1ccccc1Cl)c1ccccc1Cl (stereo unspecified)	-5.7	-9.4	0.1	-4.8	23.7*
COc1nc(Nc2nc3ccccc3c(=O)[nH]2)nc2ccc(C)cc12	10.2	-0.8	-0.2	0.1	-7.6
Cc1cccc2sc(NC(=O)CN3C(=O)C4CC=CCC4C3=O)nc12 (stereo unspecified)	2.0	-0.7	0.1	0.5	32.5*
CN(C)S(=O)(=O)c1cccc(-c2nnc(SCc3ccc4c(c3)OCCO4)o2)c1	20.4*	-24.3	0.1	11.6*	23.9
Oc1ccc(-c2nccc(-c3ccc(Cl)cc3Cl)n2)cc1	16.7	-34.7	0.1	3.5	40.2*
CCC(CC)NC(=O)c1ccc2nc[nH]c2c1	3.5	5.4	-0.3	1.6	29.2*
Cc1ccc(NC(=O)C2CCCN2S(=O)(=O)c2cccnc2)c(C)c1 (stereo unspecified)	-8.7	7.7	-0.5	-2.6	.
CN1CCN(c2ccc(-c3csc(N4CCC(C(N)=O)CC4)n3)cc2)CC1	1.3	-1.3	.	-1.6	.
COc1ccc(-c2cc(C(=O)N=Nc3c(O)[nH]c4ccccc34)[nH]n2)cc1	-0.9	0.6	0.5	0.0	.
COc1ccc(N2CCN(C(=O)c3ccc(NC(=O)C4=CSCCO4)cc3)CC2)cc1	.	.	.	.	35.5*
O=C(CCC(=O)c1cccs1)NNC(=O)c1cccc(Cl)c1	-2.9	-5.7	-0.2	-0.9	-4.8
CCOC(=O)CN1C(=O)N[C@@H](c2ccccc2)[C@H](C(C)=O)[C@H]1C	6.8	0.4	-0.4	5.7	24.7*
CCOCCCNC(=O)C(c1ccc(C)cc1)N(Cc1cccs1)C(=O)c1ccccc1O (stereo unspecified)	-1.8	-22.8	-0.5	-0.8	29.3*
CCCC1CC(CSC(=N)N)OC1=O (stereo unspecified)	-6.5	2.6	-0.2	-5.3	27.2*
Cc1ccc(-n2c(SCC(=O)Nc3ccc4cn[nH]c4c3)nnc2-c2ccccc2)cc1	4.5	-19.8	0.2	5.8	.
COc1ccc(OCCCC(=O)OCC(=O)Nc2ncc(Cl)cc2Cl)cc1	-9.9	2.0	1.0	-3.9	4.4
COCCNC(=O)C(=O)Nc1cccc(Br)c1	-8.1	-1.0	0.4	-2.2	28.6*
C[C@@]12C(=O)N(CC3CC3)CC(=O)N1[C@H](/C=C/c1ccccc1)[C@@H]1C(=O)N(c3ccccc3)C(=O)[C@@H]12	2.5	-5.8	0.2	-6.2	27.9*
O=C(O)C[C@H]1c2cc(F)ccc2S(=O)(=O)N1C1CCCCC1	-6.7	4.5	-0.1	-3.1	25.1*
CCCOc1ccc(C(=O)NNC(=S)NC(=O)c2cccs2)cc1	11.8	31.5*	-0.2	0.7	14.4
CSCCC(NS(=O)(=O)c1ccccc1F)C(=O)N1CCCCCCC1 (stereo unspecified)	-8.5	3.3	0.0	-3.8	26.6*
NC(=S)N/N=C/c1ccc(/C=N/NC(N)=S)cc1	-11.2	14.0	-0.6	-8.0	-15.3
COc1ccc(N2CCN(CC(O)COc3ccc4c(c3)CCC4)CC2)cc1 (stereo unspecified)	7.2	-3.1	-0.6	0.5	-3.5
SMILES	ADAM10 inh	HGIII-sPLA2 inh	proKLK7 act	ADAM17 inh	CendR NRP1 mod
O=C(Nc1cc(-c2ccccc2)[nH]n1)c1ccccc1	-8.1	7.5	-0.2	4.3	25.1*
CCOC(=O)c1c(C)oc2c1c(C=NCCC(=O)O)c(O)c1ccccc12	-6.3	-3.3	-0.2	-1.8	26.3*
CC(=O)C1=C(C)N(Cc2ccc(Cl)cc2)C(=S)NC1c1cccc(Br)c1 (stereo unspecified)	5.4	3.4	0.2	4.5	.
NC(=O)c1oc2ccccc2c1NC(=O)c1nc2ccccc2s1	-17.0	-6.8	-5.7	-7.7	24.1*
Cc1cc(C(=O)Nc2ccc(N3CCCC3)c(Cl)c2)ccc1[N+](=O)[O-]	18.4	3.0	-0.5	8.2	-3.7
Cc1cc(Br)cn2c(Cc3ccsc3)c(C(C)(C)C)nc12	-184.6	-78.0	3.2	-47.0	48.6*
